# About 79,000 compounds went through this panel and 15% of them were active in at least one assay; those are over-represented in the sample as a whole. Values without a mark were called inactive. Active and inactive are the calls of the source. No stated cut-off is given here; in the data, active means growth inhibition above about 70%; inactive means the rest.
# Assays:
# [1] = NCI Yeast Anticancer Drug Screen. Data for the rad50 strain (AID 155);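 further: 0% = growth of vehicle-only cultures of the same strain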; settings: S. cerevisiae rad50 strain growth inhibition, stronger effect = higher value
# Procedure, shortened: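 Inhibition values express reduced yeast growth in compound-treated cultures relative to vehicle-treated controls.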
# [2] = NCI Yeast Anticancer Drug Screen. Data for the mec2-1 strain (AID 157); settings: S. cerevisiae mec2-1 strain, stronger effect = higher value
# Procedure, shortened: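 Yeast mec2-1 mutant treated with compound. Readout: growth inhibition vs vehicle controls.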
# [3] = NCI Yeast Anticancer Drug Screen. Data for the sgs1 mgt1 strain (AID 161);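 further: 0% = growth of cultures given vehicle only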; settings: S. cerevisiae sgs1 mgt1 strain, stronger effect = higher value
# Procedure, shortened: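 Inhibition of yeast growth, normalised to vehicle-treated controls, is reported for a strain bearing genetic alterations in DNA damage repair.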
# [4] = NCI Yeast Anticancer Drug Screen. Data for the cln2 rad14 strain (AID 165);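 further: 0% = growth equal to vehicle treated cultures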; settings: S. cerevisiae cln2 rad14 strain, stronger effect = higher value
# Procedure, shortened: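 cln2 rad14 yeast strain; compound exposure; growth inhibition read vs vehicle controls.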
# [5] = NCI Yeast Anticancer Drug Screen. Data for the bub3 strain (AID 167); settings: S. cerevisiae bub3 mutant strain, stronger effect = higher value
# Procedure, shortened: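 Steps: expose the mutant yeast strain to compound; grow alongside vehicle-treated cultures; measure growth; express inhibition against the vehicle cultures.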
# [6] = NCI Yeast Anticancer Drug Screen. Data for the mlh1 rad18 strain (AID 175); settings: S. cerevisiae mlh1 rad18 strain growth inhibition, stronger effect = higher value
# Procedure, shortened: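 Yeast w/ defined DNA-repair lesions; compound exposure; growth vs vehicle controls → % inhibition.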
# [7] = at 5.0 µM (retest, dose inferred, filed as 0.5)
# [8] = at 50.0 µM (retest, dose inferred, filed as 5.0)
SMILES,"growth inhibition [1, 7]","growth inhibition [1, 8]",growth inhibition ([1]; at 50.0 µM),"growth inhibition [2, 7]","growth inhibition [2, 8]",growth inhibition ([2]; at 50.0 µM),"growth inhibition [3, 7]","growth inhibition [3, 8]",growth inhibition ([3]; at 50.0 µM),"growth inhibition [4, 7]","growth inhibition [4, 8]",growth inhibition ([4]; at 50.0 µM),"growth inhibition [5, 7]","growth inhibition [5, 8]",growth inhibition ([5]; at 50.0 µM),"growth inhibition [6, 7]","growth inhibition [6, 8]",growth inhibition ([6]; at 50.0 µM)
O=[N+]([O-])/C=C\c1csc2ccccc12,94% (active),99% (active),99.2% (active),96% (active),98% (active),99.6% (active),97% (active),99% (active),99.5% (active),81% (active),99% (active),99.3% (active),92% (active),99% (active),99.3% (active),92% (active),99% (active),99.3% (active)
CCCCCCCC/C=C\CCCCCCCC(=O)OCCCCC,-7%,2%,15.6%,-5%,0%,13.8%,-2%,18%,17.2%,-8%,-10%,60.8%,-6%,-8%,40.5%,15%,11%,33.6%
CSc1ncc2c(n1)-c1ccccc1OC2NC1CC1 (centres undefined),24%,22%,71.5% (active),18%,16%,62.5%,17%,20%,11.3%,26%,27%,-2.85%,24%,28%,14.6%,18%,12%,-7.35%
COc1ccc2c(C)cc(N/N=C(\C)c3ccccn3)nc2c1,2%,57%,99.5% (active),-3%,51%,99.7% (active),7%,42%,99.6% (active),-6%,28%,99.5% (active),0%,67%,99.7% (active),-2%,57%,99.5% (active)
NC(=Nc1ccccc1)c1ccc2c(c1)c1c(n2Cc2ccccc2)CCCC1,-9%,99% (active),99.3% (active),-7%,97% (active),99.2% (active),-5%,99% (active),99.6% (active),-5%,94% (active),94.9% (active),-2%,92% (active),98.2% (active),-1%,99% (active),99.7% (active)
O=C1NC(=Nc2ccccc2)C(=Nc2ccccc2)N1c1ccccc1,-8%,99% (active),87.8% (active),-7%,98% (active),90.8% (active),-7%,99% (active),85.6% (active),-33%,94% (active),85.8% (active),-36%,99% (active),89.5% (active),-2%,99% (active),85.9% (active)
Clc1ccc2nc(CCSCCc3nc4ccc(Cl)cc4[nH]3)[nH]c2c1,5%,97% (active),87.8% (active),7%,98% (active),98.7% (active),7%,97% (active),82% (active),-15%,99% (active),59.9%,-10%,98% (active),94.8% (active),0%,98% (active),97.9% (active)
O=c1ccnc(Nc2ccc[nH]c2=S)[nH]1,-2%,-11%,3.2%,0%,-7%,-3.3%,-1%,-7%,46.2%,-3%,-23%,1.4%,4%,1%,8.85%,-3%,-16%,1.85%
CC(=O)Nc1ccc(NC(=S)Nc2ccc(NC(C)=O)cc2)cc1,97% (active),99% (active),92% (active),47%,100% (active),15%,68%,100% (active),-1.7%,43%,99% (active),-5.1%,62%,100% (active),0.6%,82% (active),99% (active),13.8%
CCC(C)n1c(C)nc2c(N)cc(C(F)(F)F)cc21 (centres undefined),0%,11%,74% (active),3%,30%,95.8% (active),4%,38%,93.7% (active),1%,8%,98.8% (active),-4%,9%,98% (active),0%,28%,94.5% (active)
CNc1ccc2c(c1)Cc1ccccc1-2,36%,92% (active),97.3% (active),3%,64%,91.8% (active),56%,86% (active),96.9% (active),2%,79% (active),92.8% (active),-7%,45%,77.2% (active),26%,92% (active),97.2% (active)
O=C(/C=C/c1ccccc1)NOC(=O)/C=C/c1ccccc1,42%,93% (active),97.5% (active),34%,95% (active),99.2% (active),66%,94% (active),98.9% (active),25%,91% (active),98.5% (active),34%,92% (active),99% (active),42%,93% (active),98.5% (active)
O=C(O)c1nc2cc(C(F)(F)F)ccc2nc1Nc1ccc(Cl)c(Cl)c1,23%,77% (active),86% (active),19%,90% (active),80.3% (active),-16%,52%,48.8%,-7%,85% (active),76.5% (active),16%,64%,55.1%,19%,87% (active),79.1% (active)
CCCCCCCCCCCCSCCCN,-6%,99% (active),99.2% (active),-3%,99% (active),99.5% (active),-1%,99% (active),99.2% (active),-9%,99% (active),99.5% (active),-5%,99% (active),99.5% (active),-9%,99% (active),99.5% (active)
CSc1nc(C)c(C(=O)CCN2CCOCC2)s1,-7%,67%,99.5% (active),11%,99% (active),99.6% (active),-4%,75% (active),99.6% (active),-6%,89% (active),93% (active),-12%,92% (active),47.6%,-5%,88% (active),99.2% (active)
CN1C=C(C#N)CCC1Sc1ccc(Cl)cc1 (centres undefined),-7%,38%,58.1%,5%,65%,58.6%,3%,54%,92.6% (active),-3%,11%,76.8% (active),-4%,60%,59.3%,22%,82% (active),86.9% (active)
NS(=O)(=O)c1ccc(N=Cc2c3ccccc3nc3cc(Cl)ccc23)cc1,10%,34%,46.4%,12%,28%,49.1%,16%,39%,53.1%,3%,12%,8.05%,19%,38%,27.6%,17%,38%,58.9%
CCc1ccc(CC(=O)O)c2ccc3c(C)ccc(C)c3c12,15%,96% (active),98.9% (active),14%,98% (active),95.8% (active),14%,97% (active),98.6% (active),19%,93% (active),95.8% (active),11%,51%,63.5%,8%,96% (active),94.4% (active)

# — PubChem BioAssay (NCI)
